Here are results for 25 molecules from PubChem BioAssay.

Structures are written as SMILES. Some of the results follow. Active and inactive are the calls of the source.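 Rule for the calls, unless noted: active = signal rise of 40% or more at 20 µM, treated as a fluorescence artifact; inactive = the rest.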

For assay [1], the target named is Sentrin-specific protease 8 (Homo sapiens) (UniProt Q96LD8). In words: SENP8 protease inhibitors, retest, confirmation, biochemical, luminescence, single concentration (AID 488912;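 active = mean inhibition across replicates above about 50%, limit read from the data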). As to conditions: Recombinant SENP8, Z-RLRGG-aminoluciferin luminescence, 60 min; at 12.5 µM; stronger effect = higher value.
Sequence of Sentrin-specific protease 8 (Homo sapiens) (Q96LD8 whole entry, looked up): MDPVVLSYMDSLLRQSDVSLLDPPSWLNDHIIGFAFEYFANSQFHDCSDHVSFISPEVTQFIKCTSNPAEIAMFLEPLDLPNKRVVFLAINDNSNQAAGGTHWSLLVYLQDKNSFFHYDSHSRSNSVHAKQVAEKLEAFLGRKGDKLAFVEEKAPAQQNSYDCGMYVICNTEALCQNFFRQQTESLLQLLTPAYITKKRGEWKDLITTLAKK
Assay [2] has as its target Sentrin-specific protease 6 (Homo sapiens) (UniProt Q9GZR1). In words: SENP6 protease inhibitors, confirmation, biochemical, luminescence, single concentration (AID 488915;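 active = mean inhibition above about 50% in the one-dose retest, limit read from the data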). Particulars: recombinant SENP6, Z-RLRGG-aminoluciferin luminescence; at 12.5 µM; stronger effect = higher value.
Assay [3] has as its target Sentrin-specific protease 7 (Homo sapiens) (UniProt Q9BQF6). As to the kind of experiment: SENP7 protease inhibitors, retest, confirmation, biochemical, luminescence, single concentration (AID 488917;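 active = mean inhibition above about 50% in the one-dose retest, limit read from the data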). As to conditions: recombinant SENP7, Z-RLRGG-aminoluciferin luminescence, 40 min; at 12.5 µM; stronger effect = higher value.
A further assay concerns the target Caspase-3 (Homo sapiens) (UniProt P42574). As to the kind of experiment: caspase-3 protease inhibitors, confirmation, selectivity assay for SENP inhibitor project, biochemical, single concentration (AID 488918;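 active = mean inhibition above about 50%, limit read from the data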;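 note: plate controls were enzyme with DMSO for no effect and wells without caspase-3 for full effect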). Particulars: purified caspase-3, Z-DEVD-aminoluciferin luminescence, 60 min; at 12.5 µM; stronger effect = higher value.
A short description of assay [4]: luciferase luminescence interference by compounds, confirmation, artefact control for SENP inhibitor project, biochemical, single concentration, SENP8 reaction pre-completed (AID 488919;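 active = mean inhibition above about 50% when retested at one dose, limit read from the data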;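 note: plate controls were DMSO wells with completed reaction for no effect and substrate without enzyme for full effect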). As to conditions: Pre-incubated SENP8/Z-RLRGG-aminoluciferin, at 12.5 µM, stronger effect = higher value.
The target in assay [5] is Tumor necrosis factor receptor superfamily member 10B (Homo sapiens) (UniProt O14763). As to the kind of experiment: caspase-8 TRAIL sensitization, hit retest, confirmation, cell-based, NB7+caspase-8, with/without TRAIL, luminescence panel (AID 651596; in the data active = activity above about 50%). Particulars: NB7 neuroblastoma + caspase-8, TRAIL sensitization, luminescence viability, with TRAIL, mean of runs, at 10 µM, stronger effect = higher value.
Sequence of Tumor necrosis factor receptor superfamily member 10B (Homo sapiens) (O14763 whole entry, looked up): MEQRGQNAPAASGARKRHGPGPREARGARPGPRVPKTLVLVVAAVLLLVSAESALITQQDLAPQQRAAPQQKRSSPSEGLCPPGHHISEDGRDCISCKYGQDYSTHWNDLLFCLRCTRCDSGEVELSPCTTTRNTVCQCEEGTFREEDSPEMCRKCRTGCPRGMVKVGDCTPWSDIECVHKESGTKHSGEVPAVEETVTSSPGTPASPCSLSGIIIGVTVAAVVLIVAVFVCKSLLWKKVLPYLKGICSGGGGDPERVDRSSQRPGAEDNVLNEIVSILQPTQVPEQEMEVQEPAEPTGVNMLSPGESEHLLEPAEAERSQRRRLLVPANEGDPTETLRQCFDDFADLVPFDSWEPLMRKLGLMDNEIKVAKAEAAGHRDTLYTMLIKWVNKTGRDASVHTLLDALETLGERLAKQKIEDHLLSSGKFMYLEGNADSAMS

Test in assay [6]: as above
As to conditions: NB7 neuroblastoma + caspase-8, without TRAIL, luminescence viability, without TRAIL, mean of runs, at 10 µM.

Assay [7] in a line: inhibition of Brca1/Bard1 split-luciferase complementation, confirmation, counter-screen for Mdm2/MdmX interaction inhibitor project, luminescence, single concentration (AID 504668; call rule not given here). Particulars: Brca1/Bard1 bimolecular luciferase complementation counterscreen, at 8 µM, stronger effect = higher value.
Assay [8] is described as follows: Peg3 promoter reporter inhibitors, retest, confirmation, cell-based, HeLa, luciferase reporter, single concentration (AID 602417;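 active = at 20 µM dose, 40% or more inhibition averaged across four replicates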). As to conditions: HeLa PEG-Prom luciferase reporter, luminescence, overnight; at 20 µM; stronger effect = higher value. (Reporter assays use an easily measured gene product as a stand-in for the process of interest.)
A short description of assay [9]: HIF-2a reporter inhibitor retest, confirmation, luminescence, 786-0 RCC cells (AID 651580;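 active = mean inhibition across four replicates of at least 40 percent at the single tested concentration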). As to conditions: HIF-2a luciferase reporter luminescence, overnight, at 18.8 µM, stronger effect = higher value.
A short description of assay [10]: HIF-1a luciferase reporter signal reduction – MiaPaCa-2 cells, single concentration, counter-screen for HIF-2a inhibitor project, confirmation (AID 651589;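 active = mean inhibition of the reporter signal across four replicates at the single tested dose of 50% or more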). Particulars: MiaPaCa-2 HIF-1a luciferase reporter, desferoxamine, overnight; at 18.8 µM; stronger effect = higher value.
Assay [11] deals with PEG-3 (UniProt Q6IN02). In words: Peg3 promoter luciferase inhibitors, potency, dose response, cell-based, HeLa, CREF/GAPDH counter-screen panel (AID 624167). As to conditions: CREF/GAPDH counter-screens; HeLa PEG-Prom luciferase reporter, overnight, run 1, dose range 1, at 100 µM (top of the series) unless noted. On the technique in general: A counterscreen serves to expose hits that act by an unwanted route or on another target.
Sequence of PEG-3 (Q6IN02 whole entry, looked up): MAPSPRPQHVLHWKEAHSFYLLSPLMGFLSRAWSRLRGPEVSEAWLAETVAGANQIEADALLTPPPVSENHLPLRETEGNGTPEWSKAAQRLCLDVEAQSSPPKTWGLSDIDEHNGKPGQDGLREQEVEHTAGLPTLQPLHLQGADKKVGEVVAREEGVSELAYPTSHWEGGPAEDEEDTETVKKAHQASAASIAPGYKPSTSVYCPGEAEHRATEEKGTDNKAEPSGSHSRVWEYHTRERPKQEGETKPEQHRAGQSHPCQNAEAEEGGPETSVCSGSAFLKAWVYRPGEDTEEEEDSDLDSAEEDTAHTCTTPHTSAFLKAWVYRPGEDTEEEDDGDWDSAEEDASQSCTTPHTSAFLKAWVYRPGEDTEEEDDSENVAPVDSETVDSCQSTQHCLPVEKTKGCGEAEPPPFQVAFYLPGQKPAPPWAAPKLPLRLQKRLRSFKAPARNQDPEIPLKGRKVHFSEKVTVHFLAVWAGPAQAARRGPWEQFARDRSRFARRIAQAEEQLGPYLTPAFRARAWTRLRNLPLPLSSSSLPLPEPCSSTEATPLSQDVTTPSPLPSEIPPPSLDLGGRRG

In assay [12] the target is PEG-3 (UniProt Q6IN02). The description is as above. As to conditions: CREF/GAPDH counter-screens; HeLa PEG-Prom luciferase reporter, overnight, run 2, dose range 1, at 100 µM (top of the series) unless noted.
Assay [13] deals with Rat fibroblasts (CREF). The description is as above. Particulars: CREF/GAPDH counter-screens; run 1, dose range 1, at 100 µM (top of the series).
Assay [14] deals with Rat fibroblasts (CREF). The description is as above. Particulars: CREF/GAPDH counter-screens; run 2, dose range 1, at 100 µM (top of the series).
Assay [15] in a line: fluorescence interference of Apaf-1 inhibitor hits, dose response, artefact control for Apaf-1 inhibitor project (AID 588538; call rule not given here). Particulars: fluorescence interference counterscreen, Apaf-1 assay format.
Assay [16] addresses Tumor necrosis factor receptor superfamily member 10B (Homo sapiens) (UniProt O14763). In words: TRAIL sensitizers in caspase-8 expressing neuroblastoma cells, dose response, NB7 cells plus caspase-8, luminescence, panel (AID 652002). As to conditions: NB7 neuroblastoma +caspase-8, TRAIL sensitization, luminescence viability, NB7+Caspase-8, with TRAIL, run 1; at 12.5 µM (top of the series).

Assay [17] shares this target. The description is as above. As to conditions: NB7 neuroblastoma +caspase-8, TRAIL sensitization, luminescence viability, NB7+Caspase-8, with TRAIL, run 2; at 12.5 µM (top of the series).
Test in assay [18]: as above
As to conditions: NB7 neuroblastoma +caspase-8, no TRAIL, compound-alone cytotoxicity counter-screen, luminescence viability, NB7+Caspase-8, run 1; at 12.5 µM (top of the series) unless noted.

Test in assay [19]: as above
As to conditions: NB7 neuroblastoma +caspase-8, no TRAIL, compound-alone cytotoxicity counter-screen, luminescence viability, NB7+Caspase-8, run 2; at 12.5 µM (top of the series) unless noted.

Assay [20] can be described thus: Apaf-1 inhibitors, single-dose retest, confirmation, biochemical, fluorescence, DEVD-Rh110, 20 µM (AID 504614;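 active = mean inhibition of at least 40% at 20 µM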;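 note: plate controls were DMSO wells for no effect and DEVD-CHO caspase inhibitor control wells for full effect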). As to conditions: reconstituted apoptosome, caspase-3 DEVD-Rh110 fluorescence; at 20 µM; stronger effect = higher value.
A short description of assay [21]: Rh110 fluorescence interference by putative Apaf-1 inhibitors, confirmation, artefact control for Apaf-1 inhibitor project, biochemical, 20 µM (AID 504615). As to conditions: quenched caspase reaction, at 20 µM, stronger effect = higher value.

Sequence of Sentrin-specific protease 7 (Homo sapiens) (Q9BQF6 706-1050 limits assumed): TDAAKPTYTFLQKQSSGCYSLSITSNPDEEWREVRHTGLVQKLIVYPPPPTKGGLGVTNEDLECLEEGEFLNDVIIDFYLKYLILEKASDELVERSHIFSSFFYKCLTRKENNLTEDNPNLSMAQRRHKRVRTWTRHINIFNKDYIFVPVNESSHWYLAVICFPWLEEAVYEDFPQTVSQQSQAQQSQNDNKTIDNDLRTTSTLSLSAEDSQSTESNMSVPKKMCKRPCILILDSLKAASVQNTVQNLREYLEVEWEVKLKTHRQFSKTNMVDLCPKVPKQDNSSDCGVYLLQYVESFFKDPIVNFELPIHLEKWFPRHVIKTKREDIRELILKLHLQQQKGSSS
Sequence of Sentrin-specific protease 6 (Homo sapiens) (Q9GZR1 628-1112 limits assumed): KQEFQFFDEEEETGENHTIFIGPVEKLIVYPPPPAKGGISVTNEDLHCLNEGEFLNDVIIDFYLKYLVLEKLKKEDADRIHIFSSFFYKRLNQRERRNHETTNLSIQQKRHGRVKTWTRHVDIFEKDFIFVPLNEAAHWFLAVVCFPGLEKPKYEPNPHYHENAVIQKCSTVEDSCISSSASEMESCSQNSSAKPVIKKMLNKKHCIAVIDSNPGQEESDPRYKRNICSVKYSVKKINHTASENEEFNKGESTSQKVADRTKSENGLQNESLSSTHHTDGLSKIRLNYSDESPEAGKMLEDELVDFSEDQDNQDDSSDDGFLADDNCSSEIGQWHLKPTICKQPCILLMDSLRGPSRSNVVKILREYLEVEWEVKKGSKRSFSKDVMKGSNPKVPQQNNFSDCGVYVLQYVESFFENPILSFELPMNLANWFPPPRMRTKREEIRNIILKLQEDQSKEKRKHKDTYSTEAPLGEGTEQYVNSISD
Sequence of Caspase-3 (Homo sapiens) (P42574 28-227 limits assumed): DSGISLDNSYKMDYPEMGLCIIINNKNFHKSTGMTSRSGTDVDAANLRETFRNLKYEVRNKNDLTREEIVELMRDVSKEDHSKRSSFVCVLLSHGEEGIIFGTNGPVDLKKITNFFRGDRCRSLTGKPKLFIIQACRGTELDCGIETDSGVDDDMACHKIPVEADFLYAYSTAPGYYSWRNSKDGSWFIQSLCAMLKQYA

A word on the inhibition: it is the relative decrease from the control value, in per cent. Turning to `O=C(Nc1ccn(Cc2ccccc2)n1)c1n[nH]c([N+](=O)[O-])c1Cl`, the inhibition in assay [1] is 96.4% (active); in assay [2], 97.3% (active); in [3], 102% (active); in the assay with Caspase-3 (Homo sapiens) it was 96.2% (active); in assay [4], 96.7% (active). Besides, the activity in [5] is 64.8%; in [6] it was 63%.

As to `COc1ccc(-c2cc3ccc(OCc4nn[nH]n4)cc3oc2=O)cc1`, the inhibition in assay [1] was 64% (active); in assay [2], 63.1% (active); in assay [3], 87.3% (active); with Caspase-3 (Homo sapiens) it was 66.2% (active); in assay [4], 70.6% (active). The results for the activity in assay [5] and in [6] were 58.8% and 56.2%, respectively.

On to `CN(c1ccc2nc3ccccc3c(=O)n2n1)C1CCCCC1`, for which the inhibition was 94.2% (active) in [1]; 94.5% (active) in [2]; 101% (active) in [3]; 96.3% (active) in the assay with Caspase-3 (Homo sapiens); 77.2% (active) in assay [4]; 27.7% (active) in [7]. For the same molecule, the inhibition in [8] was 78.8% (active); in assay [9], 91.2% (active); in assay [10], 97.8% (active); in the assay with PEG-3 [11] it was 98.5%; with PEG-3 [12] it was 86.2%; in the assay with Rat fibroblasts (CREF) [13] it was 98.4%. Moreover, in the assay with Rat fibroblasts (CREF) [14], the inhibition was 98.9%.

Broadly, the IC50 is the concentration at which inhibition is half-maximal. Consider `CCCCCCCCCCOC(=O)Cn1c(COc2ccc(C)cc2)[n+](C)c2ccccc21`, for which the IC50 in assay [15] is > 100 µM (inactive).

With `COc1cccc(/C=N/Nc2cc(C)nc(-c3ccccc3O)n2)c1O`, the values for the inhibition with PEG-3 [11] and in the assay with PEG-3 [12] were 100% and 102%, respectively.

As to `CN(C)CC(O)COc1ccc(C(C)(C)c2ccc(OCC(O)CN(C)C)cc2)cc1` (stereo not given), the inhibition amounted to 101% with PEG-3 [11] and 99.7% with PEG-3 [12].

Regarding `COc1cc(NC(=O)c2[nH]cnc2C(N)=O)cc(C(=O)Nc2cccc(C(F)(F)F)c2)c1`, the activity, % sensitization in assay [16] was found to be 36.3%; in assay [17] it was 52.5%; in assay [18], 5.71%; in assay [19], 43.7%.

`COc1ccc(S(=O)(=O)/N=C2\C=C(NS(=O)(=O)c3ccccc3)C(=O)c3ccccc32)cc1`: the inhibition in assay [20] was 52.3% (active). For the same molecule, in [21], the activation (fluorescence interference) is -7.09% (inactive). In addition, the IC50 in assay [15] was > 100 µM (inactive).

In the case of `CCN(CC)CCOc1ccc2c(c1)C(=NNC(=O)c1ccccn1)c1cc(OCCN(CC)CC)ccc1-2`, the inhibition in [20] was 56.1% (active). For the same molecule, the activation (fluorescence interference) in assay [21] was 15.8% (inactive).

On to `CCCC[C@@H]1CN=C(N)N1CCc1cc(C(F)(F)F)cc(C(F)(F)F)c1`, for which, in assay [20], the inhibition was 11.5% (inactive). Moreover, in [21], the activation (fluorescence interference) is 3.05% (inactive).

Take `COc1ccccc1C1C(C#N)=C(N)Oc2c1c(-c1ccccc1)nn2-c1ccccc1` (stereo not given): the inhibition in [20] is 19.9% (inactive). Further, in [21], the activation (fluorescence interference) is 5.51% (inactive).

`O=C(CCCN1CCc2[nH]c3ccc(F)cc3c2C1)c1ccc(F)cc1`: in assay [20], the inhibition is 65.3% (active). For the same molecule, the activation (fluorescence interference) in assay [21] is 4.85% (inactive). Also, the IC50 in [15] is > 100 µM (inactive).

Consider `COc1ccc(N(CCC(=O)NCCc2ccccc2)S(=O)(=O)c2ccc(C)cc2C)cc1`, for which the inhibition in assay [20] was 35.9% (inactive). The activation (fluorescence interference) in [21] was 3.62% (inactive).

As to `CCCCNC(=O)C(C)N(CCN(C)C)C(=O)CCCCCN1C(=O)NC(c2ccc(Cl)cc2)C(C(=O)OCc2ccccc2)=C1C` (stereo not given), the inhibition was 22.9% (inactive) in [20]; 27.8% (active) in assay [7]; 99.7% (active) in [8]; 102% with PEG-3 [11]; 101% in the assay with PEG-3 [12]. In [21], the activation (fluorescence interference) was -179% (inactive).

In the case of `C(=N/Nc1cc(N2CCOCC2)nc(N2CCOCC2)n1)/c1ccccc1`, the inhibition in assay [20] was 27.8% (inactive). Moreover, the activation (fluorescence interference) in assay [21] was 2.85% (inactive).

Regarding `CC(NC(=O)c1ccccc1SCC(=O)N1CCCC1)c1ccccc1` (stereo not given), the inhibition in assay [20] is 22.9% (inactive). For the same molecule, the activation (fluorescence interference) in assay [21] was -8.17% (inactive).

For the molecule `CN(C)S(=O)(=O)c1ccc2oc(SCC(=O)Nc3ccccc3F)nc2c1`, the inhibition in assay [20] is 77.8% (active). Further, in [21], the activation (fluorescence interference) is 10.6% (inactive). The IC50 in assay [15] is > 100 µM (inactive).

Consider `Cc1c(-c2nn(C)c(=O)c3ccccc23)oc2ccc(F)cc2c1=O`, for which the inhibition in assay [20] is 77.4% (active). In assay [21], the activation (fluorescence interference) is 2.5% (inactive).

Regarding `COc1cccc(-c2sc3ccc(OC)cc3c2-c2ccc(OCCN3CCCCC3)cc2)c1`, the inhibition was 4.75% (inactive) in assay [20] and 32.7% (active) in assay [7]. In addition, the activation (fluorescence interference) in [21] is 11.8% (inactive).

As for `CCc1ccc(CNC(=O)C2CCN(c3nnc(C)c4c(C)n(-c5ccc(C)cc5)nc34)CC2)cc1`, the inhibition in assay [20] was 13.2% (inactive); in assay [7], 23.7% (active); in [9] it was -2.57% (inactive); in [10] it was 20.1% (inactive). Besides, the activation (fluorescence interference) in [21] was 0.21% (inactive).

For `O=C1NNC(c2ccccc2)=N/C1=C\c1ccc(Cl)cc1`, the inhibition in assay [20] is 43.9% (active). Also, the activation (fluorescence interference) in assay [21] was 7.08% (inactive). Further, the IC50 in [15] was > 100 µM (inactive).

In the case of `C#CCOCCOCCOCCNc1nc(N2CCN(C(=O)CCCCCCCCCCNC(=O)[C@H](CCCCN)n3cc(C)nn3)CC2)nc(N2CCN(C(=O)CCCCCCCCCCNC(=O)[C@H](CO)n3cc(CCCSC)nn3)CC2)n1`, the inhibition in assay [20] is 4.3% (inactive). Besides, the activation (fluorescence interference) in assay [21] was 3.38% (inactive).

Turning to `Cc1[nH]n(-c2ccccc2)c(=O)c1/C=N/NC(=O)c1ccoc1C`, the inhibition in assay [20] is 62% (active). Moreover, the activation (fluorescence interference) in assay [21] is -3.23% (inactive). For the same molecule, the IC50 in assay [15] was > 100 µM (inactive).

As to `C[C@@H](CN1CCC[C@H]1CN1C(N)=NC[C@@H]1Cc1ccccc1)N1C[C@@H](Cc2ccccc2)N(CCCC2CCCC2)C1=N`, the inhibition in [20] was 11.8% (inactive). The activation (fluorescence interference) in [21] is 7.13% (inactive).

In the case of `CCOC(=O)N1CCC(c2cc(=O)n(-c3ccccc3)[nH]2)CC1`, the inhibition in [20] is 32.4% (inactive). Moreover, the activation (fluorescence interference) in [21] was 8.7% (inactive).
